Compounds without any hit were thinned out: in the full panel of roughly 83,000, 20% have a hit.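 In brief: 96-well plates, 48 h treatment, single concentration, percent growth endpoint.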 Values without a mark were called inactive. Activity calls are given as the source filed them.
These molecules were tested on T-47D breast (assay: NCI-60 one-dose screen, 48 h (100 = growth as untreated, 0 = no growth, -100 = all killed)). Conditions: 10 µM unless noted.
Procedure: Growth inhibition of the T-47D human tumor cell line is measured as a screen for anti-cancer activity. Cells are grown in 96 well plates and exposed to the test compound for 48 hours. Compounds are tested at a single concentration, which is 10^-5 M for most compounds. The reported endpoint is percent growth (GI% or GIPRCNT), where numbers from 0 - 100% represent growth inhibition, and numbers from -100% - 0 represent cell death. For example, a value of 40 represents 60% growth inhibition. A value of 0 means no net growth occurred over the course of the experiment. A value of -40 indicates 40% of cells at the beginning of the experiment died by the end of the experiment. A value of -100 means all cells are dead at the end of the experiment.
NCI-60 Human Tumor Cell Lines Screen was performed using the standard one-dose NCI protocol, which is described in more detail at https://dtp.cancer.gov/discovery_development/nci-60/default.htm.
Compounds with GIPRCNT values below 10 were considered active. Activity score was based on GIPRCNT using the following formula: […]
Score is 0 for GIPRCNT values of 100 or above, 50 for GIPRCNT values of 0, and 100 for GIPRCNT values of -100.

In order of rising growth:
1. CC(C)CCNCC(O)Cn1c2ccccc2c2ccccc21 (stereo not given)  12.2%
2. Cn1c(C(=O)c2cccc3ccccc23)nc2ccccc21  17%
3. CCOC(=O)c1cc2c(n1Cc1cccc(OC)c1)-c1oncc1CCC2  33.1%
4. O=c1c2cccc(F)c2sc2c(N3CCNCC3)nc3ccccc3c12  36.3%
5. Cc1cccc(NC(=O)c2sc3nc4c(cc3c2N)CCCC4)c1C  36.3%
6. CCOC(=O)c1cc2c(n1Cc1ccccc1OC)-c1oncc1CCC2  38.6%
7. N#CC(C#N)=Cc1c(-c2ccccc2)[nH]c2ccccc12  38.6%
8. O=C1CCC(N2C(=O)c3cccc(NCCCCCCOc4ccc(Nc5nccc(Nc6ccccc6)n5)cc4)c3C2=O)C(=O)N1 (stereo not given)  39.5%
9. Cn1cc([C@@H]2Nc3ccc4[nH]ncc4c3[C@H]3[C@H]4CCC(C4)[C@H]32)c(C(F)(F)F)n1  52.6%
10. CCCCN1CCN(c2ccc3nc(-c4ccc5nc(-c6ccc(OCC)cc6)[nH]c5c4)[nH]c3c2)CC1  59.7%
11. O=C(c1ccccc1)N(CCc1ccc(Cl)cc1)C(=S)N(C(=O)c1ccccc1)c1ccccc1  61.7%
12. CSc1nc2c(c(=O)n1C)N=C1c3ccccc3C(=O)C1C(c1ccccc1)N2 (stereo not given)  61.9%
13. O=c1c2cc(F)ccc2sc2c(NCCN3CCCC3)nc3ccccc3c12  61.9%
14. OCCNc1nc(Nc2ccc(C3=NN(c4cc(Cl)cc(Cl)c4)C(c4ccc(C(F)(F)F)cc4)C3)cc2)nc(N2CCOCC2)n1 (stereo not given)  64.1%
15. COc1cc(NC(=O)CCSc2nc3ccccc3c(=O)n2CCc2ccccn2)cc(OC)c1OC  69.7%
16. COc1ccc(-c2cn[nH]c2-c2ccc(OC)c(O)c2)cc1  73.6%
17. CCOC(=O)C1=CN(C)C=C(C(=O)OCC)C1c1cc(Br)c(OCC)c(OC)c1  74.9%
18. O=Cc1c(OCc2cnnn2CC(=O)Nc2ccc(Br)cc2)ccc2ccccc12  78.7%
19. OC(CNC1CCCCC1)Cn1c2ccc(I)cc2c2cc(I)ccc21 (stereo not given)  81.3%
20. O=C(Nc1ccc(F)c(Cl)c1)Nc1ccc(Cl)c(Cl)c1  85.5%
21. Cc1ccc2nc(NC(=O)CSC(=S)N3CCN(c4ccccc4)CC3)sc2c1  85.7%
22. Nc1ccc(-c2nn3c(CCC(=O)c4nc5ncccc5[nH]4)nnc3s2)c(O)c1  87.1%
23. COc1cc(C=C2C(=O)N(C)C(=O)N(C)C2=O)cc(CN2CCCCC2)c1O  90.2%
24. C[n+]1c2ccccc2nc2ccc(NCCO)cc21  91.9%
25. O=[N+]([O-])c1cc2c(ccc3occc32)o1  95.1%
26. O=CCCCC(O)C=O (stereo not given)  95.9%
27. O=C(O)CCC(=O)c1ccc(C2CCCCCC2)cc1  96.2%
28. Nc1nc(-c2cnccn2)nn1-c1nc2ccccc2s1  96.9%
29. O=C1N=c2ccccc2=C1c1sc(=Nc2ccccc2)n(Nc2ccccc2)c1O  97.6%
30. NNC(=O)CNC(=O)Nc1n[nH]c(=S)s1  101%
31. COc1ccc(-c2c(-c3ccc(OC)c(O)c3)cnc3ncnn23)cc1  103%
32. COc1cc(/C=C2\CCC/C(=C\c3cc(CN4CCCCC4)c(O)c(OC)c3)C2=O)cc(CN2CCCCC2)c1O  104%
33. CC(=O)c1ccc2oc(=O)n(Cc3ccc(C#N)cc3)c(=O)c2c1  104%
34. C#CCn1cc(C=C2C(=O)N(C)C(=O)N(C)C2=O)c2cc(Cl)ccc21  112%

With `COc1cc2nc(-c3cccc4cccnc34)nc(NC3CCN(Cc4ccccc4)CC3)c2cc1OC` the growth was -64.4% (active).
With `O=C(Nc1ccc(Cl)cc1F)c1cc(F)ccc1O` the growth was -8.15% (active).
With `CC(C)CCOc1ccc(-c2n[nH]c(C(F)(F)F)c2-c2cncc(C#N)c2)c(O)c1` the growth was 2.83% (active).
`Cc1cccc2c(=O)c3c(sc12)c(NCCN)nc1ccccc13` was tested, and the growth was -50.2% (active).
In the case of `COc1ccc2sc3c(NCCCN)nc4ccccc4c3c(=O)c2c1`, the growth is reported as -32.6% (active).
For `O=c1oc2ccc(I)cc2c(=O)n1-c1ccc(Cl)cc1F`, the growth was -12% (active).

— PubChem BioAssay (NCI)
